CF NFkB block: cystic fibrosis NF-kB activation inhibition; KKLEB NF-kB-GFP reporter, PAF-induced, GFP fluorescence overnight; inhibition, % at 5 µM; 0.86% of 360,000 active; AID 588850;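 active = at least 50% inhibition at 5 µM, scaled per plate between neutral and stimulator controls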;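 also: PAF is a Pseudomonas aeruginosa culture filtrate used as stimulus; plate controls were PAF-stimulated DMSO wells for no effect and unstimulated DMSO wells for full effect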
HIF-2a inh: HIF-2a inhibition. AID 624352. 0.72% of 360,000 active. 786-0 RCC cells HIF-2a reporter, luciferase luminescence, overnight. inhibition, % at 18.8 µM;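 active = inhibition of the luminescence signal of 40% or more relative to plate controls, in a single-dose primary screen at 18.75 µM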
ABHD5 PLIN5 PPI: blocks binding of human ABHD5 to perilipin-5 | Split G. princeps luciferase complementation, luminescence, 4 h | inhibition, % at 4 µM | 0.78% of 360,000 active | AID 602281;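 active = inhibition above the mean inhibition across every tested compound plus 3 SD, cut at about 22% in these data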;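 also: 0% = DMSO only wells and the 100% control is not disclosed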
Target sequence (Q00G26 whole entry, looked up): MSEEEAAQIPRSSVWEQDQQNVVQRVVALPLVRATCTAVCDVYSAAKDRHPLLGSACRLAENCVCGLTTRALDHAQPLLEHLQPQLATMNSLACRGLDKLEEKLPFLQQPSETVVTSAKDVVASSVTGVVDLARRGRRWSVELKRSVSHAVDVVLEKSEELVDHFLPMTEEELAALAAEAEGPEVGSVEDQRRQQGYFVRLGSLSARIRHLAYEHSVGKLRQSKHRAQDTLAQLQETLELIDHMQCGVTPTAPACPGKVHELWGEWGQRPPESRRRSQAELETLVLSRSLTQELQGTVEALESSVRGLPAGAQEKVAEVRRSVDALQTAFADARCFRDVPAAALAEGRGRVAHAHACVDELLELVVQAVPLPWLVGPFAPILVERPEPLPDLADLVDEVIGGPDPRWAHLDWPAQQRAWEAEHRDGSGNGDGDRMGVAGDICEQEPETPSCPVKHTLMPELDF
Target sequence (Q8WTS1 whole entry, looked up): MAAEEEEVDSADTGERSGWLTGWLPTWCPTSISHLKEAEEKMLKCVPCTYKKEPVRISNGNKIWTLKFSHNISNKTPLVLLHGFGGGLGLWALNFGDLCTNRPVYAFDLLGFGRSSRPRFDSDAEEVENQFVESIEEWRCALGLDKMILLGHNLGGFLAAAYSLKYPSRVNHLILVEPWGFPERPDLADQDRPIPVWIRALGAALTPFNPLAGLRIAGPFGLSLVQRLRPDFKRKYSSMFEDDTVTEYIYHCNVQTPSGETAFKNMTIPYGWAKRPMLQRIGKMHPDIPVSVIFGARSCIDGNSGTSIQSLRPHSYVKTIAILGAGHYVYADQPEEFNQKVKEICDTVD
Peg3 prom inh: reduces Peg3 promoter-driven luciferase expression in HeLa. HeLa PEG-Prom luciferase reporter, luminescence, overnight. inhibition, % at 20 µM. 1.7% of 360,000 active. AID 588405;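 active = inhibition of at least 50% at 20 µM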
Mdm2-MdmX inh: inhibitors of human Mdm2/MdmX interaction | O15151+Q00987 | SaOS-2 split-luciferase Mdm2/MdmX complementation, luminescence | inhibition, % at 8 µM | 3% of 330,000 active;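 active = inhibition of at least 50% at 8 µM in the primary screen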
KKLEB cytotox: CF airway cell cytotoxicity counter-screen; KKLEB CF airway cells viability, ATPlite luminescence, overnight; active compounds read low; cells stimulated with P. aeruginosa culture filtrate; activity change (cytotoxicity), % at 5 µM; 0.36% of 360,000 active;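 active = corrected activity change at or below -50% at 5 µM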
Mdm2-MdmX conf: confirmation of human Mdm2/MdmX interaction inhibitors. shares compounds with Mdm2-MdmX inh. Mdm2-MdmX binding, luminescent assay. inhibition, % at 8 µM. 55% of 10,000 active. AID 489028; in the data active = inhibition above about 40%
Full FLuc ctr: full-length luciferase inhibition in Mdm2/MdmX counter-screen | inhibition, % at 8 µM | 77% of 6,200 active | AID 504607 | shares compounds with Mdm2-MdmX inh | SaOS-2 full-length luciferase counterscreen, luminescence;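 active = mean inhibition at 8 µM reaching about 37%, which flags the compound as non-specific, limit read from the data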;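 also: p53-null SaOS-2 cells with luciferase driven by a doxycycline-inducible promoter; compound on cells about two nights before reading with doxycycline added after day one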
* marks the source's active call; other numbers are inactive results; . = no result shown. This is a sample that favours compounds with a hit; in the whole collection about 4.6% have one here.

SMILES | CF NFkB block | HIF-2a inh | ABHD5 PLIN5 PPI | Peg3 prom inh | Mdm2-MdmX inh | KKLEB cytotox | Mdm2-MdmX conf | others
O=C(N/N=C/c1c(O)ccc2ccccc12)c1cccc(C(F)(F)F)c1 | 49.6 | -21.0 | -8.6 | 68.1* | 74.2* | -51.7* | 81.2* | Full FLuc ctr=21.1
CCOc1cc2[nH]c(=O)n(CCC(=O)N3CCN(c4ccccc4OC)CC3)c(=O)c2cc1OCC | -0.3 | 6.4 | 3.4 | 13.1 | -9.2 | 4.0 | .
Cc1cc(C(C)(C)C)cc(C)c1C[n+]1ccc2ccccc2c1 | 9.2 | 25.6 | 6.0 | 35.8 | 50.6* | -2.9 | 19.1
Cc1ccc(OC(=O)CN2C(=O)c3ccccc3C2=O)cc1C | -20.3 | 4.6 | 3.1 | -6.6 | 6.0 | 10.5 | .
CSCCC(C(=O)NC1CCCC1)n1c(C2CCCC2)nc2ccccc21 (configuration not stated) | . | 8.7 | 1.1 | . | . | . | .
COc1ccc(CCNc2cc(N3CCN(C(=O)c4ccccc4F)CC3)ccc2[N+](=O)[O-])cc1OC | 5.6 | -8.6 | 1.2 | 44.9 | 53.0* | -0.9 | 35.2 | Full FLuc ctr=78.9*
O=C(O)c1ccc2c(c1)OCCO2 | -9.4 | 1.4 | 3.0 | -4.8 | 11.7 | -7.3 | .
CC1CCC(C#N)(N(C)C(=O)CSc2nnc(C3CC3)n2C2CC2)CC1 (configuration not stated) | 1.3 | -2.1 | -0.6 | -8.5 | 10.0 | 5.4 | .
CC(C)c1ccc2c(c1)C(N1CCNCC1)Cc1ccc(F)cc1S2 (configuration not stated) | . | . | . | . | 61.8* | . | 34.0
CCOC(=O)C1CCCN(c2ccc(NC(=O)c3snc4c(=O)[nH]c(C)nc34)cc2)C1 (configuration not stated) | -17.5 | 3.9 | -5.3 | 28.4 | 69.9* | -1.0 | 40.7* | Full FLuc ctr=87.6*
CC1(Cc2cc(Cl)ccc2C(F)(F)F)C(=O)Nc2cc(-c3ccccc3Cl)ccc21 (configuration not stated) | 23.5 | -3.6 | 5.2 | 1.6 | . | -1.6 | .
CC(=O)c1ccccc1NC(=O)CCCNC(=O)c1ccc(Cl)cc1 | -1.5 | 18.5 | 0.1 | 20.6 | 9.0 | 6.0 | .
CN1C(=O)/C(=C\c2cc(N=Nc3ccccc3)ccc2O)SC1=S | 50.1* | -33.4 | -2.8 | -25.9 | 90.7* | -36.3 | 54.1* | Full FLuc ctr=34.4
O=C1C=C(Nc2ccc(Cl)cc2Cl)CC(c2ccco2)C1 (configuration not stated) | 14.3 | -9.1 | -4.4 | 1.1 | 50.6* | -5.9 | 53.2* | Full FLuc ctr=62.1*
COc1ccc(O)c(/C=N/NC(=O)c2ccc(CSc3nc(C)cc(C)n3)cc2)c1 | 15.1 | 20.6 | -5.4 | 37.5 | 76.5* | -3.7 | 74.5* | Full FLuc ctr=30.7
O=C(O)c1ccc(CSc2nc3c(c(=O)[nH]2)CCC3)cc1 | 13.6 | 13.3 | -3.8 | -9.7 | . | -17.0 | .
CCN(CC)CCN(C(=O)c1ccc2c(c1)CCCC2)c1nc2cc(OC)c(OC)cc2s1 | 20.2 | 11.1 | 3.1 | 25.4 | 52.6* | -18.8 | 46.4* | Full FLuc ctr=36.8*
N=c1c(C(=O)NC2CCCCC2)cc2c(=O)n3ccccc3nc2n1CCc1ccccc1 | -22.5 | -7.2 | -0.7 | -3.2 | 93.9* | -10.7 | 96.6* | Full FLuc ctr=17.4
Cc1cc(C(=O)COC(=O)c2ccc(O)cc2)c(C)n1-c1ccccc1F | -13.7 | -37.8 | -3.2 | -194.7 | 56.8* | 6.5 | 64.1* | Full FLuc ctr=137.8*
C[C@@H]1CC=C[C@@H]2[C@H]1C(=O)N(Cc1ccccc1)[C@H]2c1cccc(C#Cc2ccccc2)c1 | 16.3 | -26.3 | -4.8 | 4.4 | 36.3 | -4.1 | .
O=C(/C=C/c1ccc2c(c1)OCO2)Nc1ccc(Cl)cn1 | 4.3 | -235.2 | -5.8 | -228.0 | -101.5 | -18.2 | .
O=C(NCCc1ccc(F)cc1)C1CCN(C(=O)Nc2ccccc2)CC1 | -12.2 | -2.0 | 0.4 | 10.6 | -14.6 | -6.0 | .
CCc1ccc(-c2cc3c(=O)n(CC(=O)N4CCCC4)nc(C)n3n2)cc1 | -4.8 | -17.3 | -0.7 | -57.8 | 22.7 | 1.4 | .
Cc1nnc(N2CCCC(C(=O)NCc3cccc(F)c3)C2)c2nn(-c3ccccc3)c(C)c12 (configuration not stated) | 4.5 | 0.9 | 10.3 | 18.8 | 26.0 | -5.3 | .
CN1CCN(c2ccccc2NC(=O)c2cc3c(s2)-c2ccccc2OC3)CC1 | 13.0 | 2.4 | 14.4 | 8.4 | 57.2* | -9.9 | 52.1* | Full FLuc ctr=63.4*
SMILES | CF NFkB block | HIF-2a inh | ABHD5 PLIN5 PPI | Peg3 prom inh | Mdm2-MdmX inh | KKLEB cytotox | Mdm2-MdmX conf | others
COc1cc(-c2cnc3c(NC=O)cc(-c4cccc(C(=O)NCCN(C)C)c4)cn23)cc(OC)c1OC | -18.7 | -6.2 | 7.8 | 3.0 | . | -12.0 | .
Cc1ccc(C(=O)N(C)CC(=O)Nc2cccc(C)c2C)o1 | -17.4 | 9.8 | -2.5 | 2.2 | 6.5 | 12.5 | .
Cc1cc(NC(=O)C2CCCCC2)n(-c2nc3ccccc3[nH]2)n1 | 18.1 | 13.8 | -4.6 | 23.2 | 56.9* | -4.1 | 43.1* | Full FLuc ctr=67.6*
C/C(=N\NC(=O)c1nnn(-c2nonc2N)c1-c1cccs1)c1ccc(C)cc1 | 42.9 | 6.3 | -0.3 | 24.9 | 70.6* | -39.5 | 2.2
Oc1cc2c(cc1O)[C@@H](c1ccccc1)CNCC2 | 31.0 | -3.3 | -7.6 | -13.7 | . | -24.5 | .
CSc1cc(-c2ccccc2)n(Cc2c(Cl)cccc2Cl)c(=O)c1C#N | 23.7 | 16.9 | 4.1 | 20.1 | 65.7* | -33.2 | 50.8* | Full FLuc ctr=68.8*
Cc1ccc(N2CC(C(=O)Nc3c4c(nn3C(C)(C)C)CS(=O)(=O)C4)CC2=O)cc1 (configuration not stated) | -36.1 | 8.6 | 3.3 | 2.2 | -6.7 | -1.9 | .
O=C(Cc1ccccc1)N/N=C/c1cc(Br)cc(Cl)c1O | 4.8 | 10.1 | -0.6 | 53.4* | 58.6* | -15.8 | 68.4* | Full FLuc ctr=29.2
C[C@@]12C(=O)Nc3ccc(F)cc3C(=O)N1[C@H]1c3ccccc3OC[C@@H]1[C@@H]2c1ccccc1 | 8.5 | 13.8 | -5.4 | 19.8 | -10.7 | -4.8 | .
COc1ccc(C2C(C#N)=C(N)Oc3cc(O)ccc32)cc1 (configuration not stated) | 15.1 | -4.1 | -0.8 | 11.8 | . | -6.5 | .
C#CC[N+](C)(C)CCCCCCCCCC | 52.0* | 24.0 | 7.7 | 34.2 | 70.7* | -32.8 | 67.6* | Full FLuc ctr=55.9*
CCC(C)NCC(=O)Nc1ccc(-c2nc3cc(NC(=O)CNC(C)CC)ccc3o2)cc1 (configuration not stated) | -12.0 | -9.0 | 0.8 | 108.4* | 100.4* | 4.4 | 41.8* | Full FLuc ctr=35.6
Cc1ccc(SC[C@H](C)CN2CCC(NC(=O)OCc3ccccc3)CCC2=O)cc1 (some centres not stated) | . | -12.0 | 7.7 | . | . | . | .

Screens: PubChem BioAssay, several laboratories
